From PubChem
LMP1 NFkB inh – reduces LMP1-driven NF-kappaB luciferase signal. LMP1-induced NF-kappaB luciferase reporter cells, luminescence. 0.69% of 350,000 active. AID 504558. inhibition, % at 12.5 µM; in the data active means inhibition above about 41%;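 further: 0% = neutral control wells and 100% = reference inhibitor control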
TROY NFkB inh – TROY signaling inhibition. Q293 LMP1-TROYcd NF-kB luciferase reporter, 4 h. inhibition, % at 10 µM. 0.98% of 360,000 active;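 active means compounds whose plate-normalised and pattern-corrected inhibition of the luciferase reporter signal at the single screening dose is 50% or more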
TWEAK Fn14 block – inhibitors of TWEAK-Fn14 interaction signaling; TWEAK-stimulated Fn14 reporter cells, luciferase luminescence, 8 h; inhibition, % at 10 µM; 2% of 360,000 active; AID 1159606; in the data active means inhibition above about 50%
HIF-2a inh – inhibitors of HIF-2a; inhibition, % at 18.8 µM; 0.72% of 360,000 active; 786-0 RCC cells HIF-2a reporter, luciferase luminescence, overnight;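 active means inhibition of the luminescence signal of 40% or more relative to plate controls, in a single-dose primary screen at 18.75 µM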
Peg3 prom inh – Peg3 promoter activity inhibition; inhibition, % at 20 µM; HeLa PEG-Prom luciferase reporter, luminescence, overnight; 1.7% of 360,000 active;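 active means inhibition of at least 50% at 20 µM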
TRPM1 prom inh – reduces MITF-dependent TRPM1 promoter luciferase signal | SK-MEL-5 TRPM1 promoter luciferase, 24 h | inhibition, % at 12.5 µM | 0.83% of 330,000 active | AID 488899;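 active means mean inhibition across replicates of 60% or more, whatever share of single replicates reaches that level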
An asterisk follows results filed as active; u = inconclusive; x = not tested or not shown. Sampled rows, rich in hits. Any-hit rate of the full collection: about 4%.

SMILES | LMP1 NFkB inh | TROY NFkB inh | TWEAK Fn14 block | HIF-2a inh | Peg3 prom inh | TRPM1 prom inh
Cc1c(C(=O)Oc2cccc3ccccc23)cnn1-c1ccccc1 | 5 | 82* | 73* | -64 | -312 | -26
Cc1ccc(C(=O)NCC(=O)N(C)CC(=O)Nc2c(Cl)cccc2Cl)s1 | -5 | -5 | 0 | 1 | -22 | 10
O=C(Nc1nc2ccccc2s1)c1ccc2sc([C@H]3C[C@H](O)[C@@H](CO)O3)nc2c1 | x | 45 | 64* | -277 | -101 | x
CCOc1ccc(Br)cc1C(=O)Nc1ccc(C(=O)NCC(C)C)cc1 | 6 | -27 | -23 | 9 | 95* | -4
Cc1c(/C(O)=C2\C(=O)C(=O)N(CCN(C)C)C2c2ccccc2)cnn1-c1ccccc1 (stereo not given) | 18 | 44 | 57* | 18 | -13 | 5
CC(C)[C@H](N[C@@H](C)c1ccccc1)c1c(O)ccc2ccccc12 | 66* | 20 | 5 | 11 | 2 | 1
CN(CC(=O)O)S(=O)(=O)c1cc(Cl)ccc1Cl | -5 | 57* | 39 | -3 | 3 | 1
O=C1NC[C@H](CCCCN2C[C@H](Cc3ccc(O)cc3)N(CCC3CCCCC3)C(=O)C2=O)N(CCC2CCCCC2)C1=O | x | -9 | -5 | 6 | x | x
O=C(CNC(=O)c1cccs1)OCc1ccc(Br)cc1 | 10 | 0 | 0 | 1 | -6 | -6
COc1cc(/C=N/Nc2ccccn2)ccc1O | 1 | 88* | 63* | -88 | -132 | -30
CC(=O)N(C(C)=O)c1ncnc2c1c(-c1ccc(Cl)cc1)nn2C(C)(C)C | 15 | 28 | 40 | 39 | 34 | 7
Cc1cc(NC(=O)CSc2nnc(-c3ccccc3C)n2C)no1 | 2 | -5 | -8 | 7 | 5 | -5
O=C(Cn1ncc2c([nH]c3ccccc32)c1=O)Nc1ccc(CN2CCCCC2)cc1 | -1 | -24 | -9 | 7 | 73* | u
CCCCc1c(Cc2ccccc2)ncn1CCc1ccccc1OC | x | 41 | 1 | -2 | x | x
Nc1cc(=O)[nH]c(SCCSc2cc(Cl)ccc2Cl)n1 | 51* | -12 | -21 | 19 | 54* | 49
Cc1c(Cl)cccc1NC(=S)NCCc1ccc(C(F)(F)F)cc1 | 12 | 49 | -22 | 17 | 19 | 0
Oc1c(CN2CCc3ccccc3C2)cc(Cl)c2cccnc12 | 85* | 11 | 6 | -5 | 50* | 75*
Cc1cccc(C(=O)Oc2coc(CSc3nnc(NC(=O)C4CC4)s3)cc2=O)c1 | 1 | 25 | 18 | 1 | 1 | -9
CCOC(=O)/C(C#N)=C1\Nc2ccccc2N=C1N(CC(C)C)CC(C)C | -28 | 25 | 28 | -25 | 26 | 12
CC(=O)c1ccc[n+](CC(=O)NC(C)c2ccccc2)c1 (stereo not given) | -12 | -9 | 7 | 17 | 6 | -2
CCN1C/C(=C/c2cccc([N+](=O)[O-])c2)C(=O)/C(=C/c2cccc([N+](=O)[O-])c2)C1 | 97* | -30 | 95* | 97* | 104* | 92*
COc1ccc(CCN2CC(C(=O)OCC(=O)NC(C)c3cccc(Cl)c3)CC2=O)cc1OC (stereo not given) | -7 | 4 | -4 | 6 | -4 | x
CCOC(=O)C1=C(c2ccccc2)NC(N)=NC1c1ccc(OCc2ccc(Cl)cc2)c(OC)c1 (stereo not given) | -5 | -22 | 23 | 4 | 110* | 35
O=C(NCc1ccccc1F)C12CC3CC(CC(C3)C1)C2 | 6 | 2 | 11 | 19 | 0 | 12
Cc1cc(C(=O)N/N=C/c2ccc([N+](=O)[O-])s2)n[nH]1 | 0 | 14 | 6 | 26 | -20 | 70*
SMILES | LMP1 NFkB inh | TROY NFkB inh | TWEAK Fn14 block | HIF-2a inh | Peg3 prom inh | TRPM1 prom inh
O=C(CCl)N1CCN(S(=O)(=O)c2ccc3ccccc3c2)CC1 | 2 | -10 | -26 | 31 | 110* | 23
c1ccc(COc2ccccc2CNC23CC4CC(CC(C4)C2)C3)cc1 | 5 | -2 | -25 | 13 | 75* | 7
Nc1nc(N)nc(-c2cc(C(F)(F)F)ccc2Cl)n1 | -6 | -21 | -1 | 10 | -7 | -5
COc1ccc(NC(=O)Nc2cccnc2)cc1 | -1 | -8 | -31 | -125 | -86 | -38
Cc1ccc(C2(c3ccc(C)cc3)CC2C(=O)NC(C)C)cc1 (stereo not given) | -12 | 4 | 3 | 1 | 12 | -2
CN(Cc1ccccc1)C(=O)c1ccc(S(=O)(=O)N(C)c2ccccc2)cc1 | -6 | 6 | 4 | 10 | 12 | 4
O=C(COc1ccc(S(=O)(=O)N2CCCC2)cc1)NCC1CCCO1 (stereo not given) | 0 | 1 | -21 | 15 | 5 | -7
O=[N+]([O-])c1cc([N+](=O)[O-])c2c(=Nc3ccccc3)n(-c3ccccc3)n(O)c2c1 | -11 | 0 | 21 | -14 | 10 | 61*
